# Source: the supplement of paper PMC8728848
# Many of the other results were omitted from the sample, so the strongest signals are more common in it than they were.
# B1: Epa15 (Candida glabrata) (protein)
# chain: MGSSHHHHHHSSGLVPRGSHMASDPTTFPLGCSPEFTKTKKGLSMELYRYDYLPPGSYPCWDSAYLNPSYPRTGYKAKKLIATVDGVSGDINFKFNPKFGCKAIPDYLPSNFNYHEPITITNFTMILYGYFMPKTTAFHTFYVTADDLLFMNFGAGNAFDCCRREETADKFGNYAAYSVWGKKSLKNELTVYLHTGVYYPIRLFYNNRDYIAQLDIRFKTEHSNAIITNFTDYFYSVDDSSLGCPGLI
# How the values were obtained:
# Assay in all cases: glycan array binding signal (z-score within array); higher = stronger binding
# Conditions in all cases: glycan notation: IUPAC condensed, linker removed
# [1] = biological target: Fuc(a1-2)Gal(b1-3)[Fuc(a1-4)]GlcNAc
# How it was run: (§1)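 Columns mapping to the same glycan were averaged after glycan names were converted to IUPAC-condensed notation. The data come from 3228 arrays in the Consortium for Functional Glycomics database, limited to those with an available protein sequence. Binding is reported as a within-array Z-score averaged across arrays of one protein sequence and across linkers.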
# [2] = biological target: Fuc(a1-2)Gal(b1-4)[Fuc(a1-3)]GlcNAc
# How it was run: as §1
# [3] = biological target: Fuc(a1-2)Gal(b1-4)[Fuc(a1-3)]GlcNAc(b1-3)Gal(b1-4)[Fuc(a1-3)]GlcNAc(b1-3)Gal(b1-4)[Fuc(a1-3)]GlcNAc
# How it was run: as §1
# [4] = biological target: Fuc(a1-2)Gal(b1-4)[Fuc(a1-3)]GlcNAc(b1-3)[Neu5Ac(a2-6)Gal(b1-4)GlcNAc(b1-6)]Gal(b1-4)Glc
# How it was run: as §1
# [5] = biological target: Fuc(a1-2)[Gal(a1-3)]Gal(b1-3)GalNAc
# How it was run: as §1
# [6] = biological target: Fuc(a1-3)[Gal(b1-4)]GlcNAc(b1-2)Man(a1-3)[Fuc(a1-3)[Gal(b1-4)]GlcNAc(b1-2)Man(a1-6)]Man(b1-4)GlcNAc(b1-4)GlcNAc
# How it was run: as §1
# [7] = biological target: Gal(a1-3)Gal(b1-3)GlcNAc(b1-2)Man
# How it was run: as §1
# [8] = biological target: Gal(a1-3)Gal(b1-3)[Fuc(a1-4)]GlcNAc(b1-2)Man(a1-3)[Gal(a1-3)Gal(b1-3)[Fuc(a1-4)]GlcNAc(b1-2)Man(a1-6)]Man(b1-4)GlcNAc(b1-4)GlcNAc
# How it was run: as §1
# [9] = biological target: Gal(b1-3)Gal(b1-4)GlcNAc
# How it was run: as §1
# [10] = biological target: Gal(b1-3)GalNAc(b1-4)Gal(b1-4)Glc
# How it was run: as §1
# [11] = biological target: Gal(b1-3)GlcNAc(b1-2)Man
# How it was run: as §1
# [12] = biological target: Gal(b1-3)[Neu5Ac(a2-6)]GlcNAc
# How it was run: as §1
# [13] = biological target: Gal(b1-3)[Neu5Ac(a2-6)]GlcNAc(a1-4)Gal(b1-4)Glc
# How it was run: as §1
# [14] = biological target: Gal(b1-4)GlcNAc(b1-2)[Gal(b1-4)GlcNAc(b1-6)]Man(a1-6)[GlcNAc(b1-4)][Gal(b1-4)GlcNAc(b1-2)Man(a1-3)]Man(b1-4)GlcNAc(b1-4)GlcNAc
# How it was run: as §1
# [15] = biological target: Gal(b1-4)GlcNAc(b1-3)Gal(b1-4)GlcNAc(b1-2)[Gal(b1-4)GlcNAc(b1-3)Gal(b1-4)GlcNAc(b1-6)]Man(a1-6)[Gal(b1-4)GlcNAc(b1-3)Gal(b1-4)GlcNAc(b1-2)Man(a1-3)]Man(b1-4)GlcNAc(b1-4)GlcNAc
# How it was run: as §1
# [16] = biological target: Gal(b1-4)GlcNAc(b1-3)[Gal(b1-4)GlcNAc(b1-6)]GalNAc
# How it was run: as §1
# [17] = biological target: Gal(b1-4)GlcNAc(b1-6)[Gal(b1-3)]GlcNAc
# How it was run: as §1
# [18] = biological target: Gal3S(b1-4)Glc
# How it was run: as §1
# [19] = biological target: Gal3S(b1-4)GlcNAc
# How it was run: as §1
# [20] = biological target: Gal6S(b1-3)GlcNAc
# How it was run: as §1
# [21] = biological target: Gal6S(b1-4)Glc6S
# How it was run: as §1
# [22] = biological target: Gal6S(b1-4)GlcNAc6S
# How it was run: as §1
# [23] = biological target: GalNAc(b1-3)Gal(a1-4)Gal(b1-4)GlcNAc
# How it was run: as §1
# [24] = biological target: GalNAc3S(b1-4)[Fuc(a1-3)]GlcNAc
# How it was run: as §1
# [25] = biological target: Glc(b1-6)Glc
# How it was run: as §1
# [26] = biological target: GlcNAc(a1-4)Gal(b1-4)GlcNAc(b1-3)Gal(b1-4)GlcNAc(b1-3)Gal(b1-4)GlcNAc
# How it was run: as §1
# [27] = biological target: GlcNAc(b1-2)Gal(b1-3)GalNAc
# How it was run: as §1
# [28] = biological target: GlcNAc(b1-2)Man(a1-3)[GlcNAc(b1-4)][GlcNAc(b1-2)Man(a1-6)]Man(b1-4)GlcNAc(b1-4)[Fuc(a1-6)]GlcNAc
# How it was run: as §1
# [29] = biological target: GlcNAc(b1-3)Gal(b1-3)GalNAc
# How it was run: as §1
# [30] = biological target: GlcNAc(b1-3)Gal(b1-4)GlcNAc(b1-2)[GlcNAc(b1-3)Gal(b1-4)GlcNAc(b1-6)]Man(a1-6)[GlcNAc(b1-3)Gal(b1-4)GlcNAc(b1-2)Man(a1-3)]Man(b1-4)GlcNAc(b1-4)GlcNAc
# How it was run: as §1
# [31] = biological target: GlcNAc(b1-3)Gal(b1-4)GlcNAc(b1-6)[GlcNAc(b1-3)Gal(b1-3)]GalNAc
# How it was run: as §1
# [32] = biological target: GlcNAc(b1-3)[GlcNAc(b1-4)][GlcNAc(b1-6)]GlcNAc
# How it was run: as §1
# [33] = biological target: Kdn(a2-3)Gal(b1-4)GlcNAc
# How it was run: as §1
# [34] = biological target: Man(a1-2)Man(a1-2)Man(a1-3)[Man(a1-2)Man(a1-6)[Man(a1-3)]Man(a1-6)]Man(b1-4)GlcNAc(b1-4)GlcNAc
# How it was run: as §1
# [35] = biological target: Man(a1-3)[Man(a1-6)]Man
# How it was run: as §1
# [36] = biological target: Neu5Ac(a2-3)Gal(b1-3)GlcNAc(b1-2)Man(a1-3)[Neu5Ac(a2-3)Gal(b1-3)GlcNAc(b1-2)Man(a1-6)]Man(b1-4)GlcNAc(b1-4)GlcNAc
# How it was run: as §1
# [37] = biological target: Neu5Ac(a2-3)Gal(b1-3)GlcNAc(b1-2)[Neu5Ac(a2-3)Gal(b1-3)GlcNAc(b1-4)]Man(a1-6)[Neu5Ac(a2-3)Gal(b1-3)GlcNAc(b1-2)Man(a1-3)]Man(b1-4)GlcNAc(b1-4)GlcNAc
# How it was run: as §1
# [38] = biological target: Neu5Ac(a2-3)Gal(b1-4)GlcNAc(b1-3)Gal(b1-4)GlcNAc(b1-3)Gal(b1-4)GlcNAc(b1-2)Man(a1-3)[Neu5Ac(a2-3)Gal(b1-4)GlcNAc(b1-3)Gal(b1-4)GlcNAc(b1-3)Gal(b1-4)GlcNAc(b1-2)Man(a1-6)]GalNAc
# How it was run: as §1
# [39] = biological target: Neu5Ac(a2-3)Gal(b1-4)[Fuc(a1-3)]GlcNAc(b1-6)[Gal(b1-3)]GalNAc
# How it was run: as §1
# [40] = biological target: Neu5Ac(a2-3)Gal(b1-4)[Fuc(a1-3)]GlcNAc6S
# How it was run: as §1
# [41] = biological target: Neu5Ac(a2-8)Neu5Ac
# How it was run: as §1
# [42] = biological target: Neu5Gc(a2-3)Gal(b1-4)GlcNAc
# How it was run: as §1
# [43] = biological target: Neu5Gc(a2-8)Neu5Gc(a2-3)Gal(b1-4)GlcNAc
# How it was run: as §1
# [44] = biological target: Neu5Gc(a2-8)Neu5Gc(a2-6)Gal(b1-4)GlcNAc
# How it was run: as §1
binder,measurement,setting,value
B1,glycan array binding signal (z-score),[1],-0.446
same,glycan array binding signal (z-score),[2],-0.361
same,glycan array binding signal (z-score),[3],-0.446
same,glycan array binding signal (z-score),[4],-0.092
same,glycan array binding signal (z-score),[5],-0.127
same,glycan array binding signal (z-score),[6],-0.403
same,glycan array binding signal (z-score),[7],1.8
same,glycan array binding signal (z-score),[8],1.85
same,glycan array binding signal (z-score),[9],0.625
same,glycan array binding signal (z-score),[10],2.64
same,glycan array binding signal (z-score),[11],0.38
same,glycan array binding signal (z-score),[12],2.5
same,glycan array binding signal (z-score),[13],-0.269
same,glycan array binding signal (z-score),[14],-0.041
same,glycan array binding signal (z-score),[15],2.71
same,glycan array binding signal (z-score),[16],5.02
same,glycan array binding signal (z-score),[17],5.53
same,glycan array binding signal (z-score),[18],-0.053
same,glycan array binding signal (z-score),[19],-0.488
same,glycan array binding signal (z-score),[20],2.78
same,glycan array binding signal (z-score),[21],4.58
same,glycan array binding signal (z-score),[22],10.6
same,glycan array binding signal (z-score),[23],0.652
same,glycan array binding signal (z-score),[24],-0.141
same,glycan array binding signal (z-score),[25],-0.464
same,glycan array binding signal (z-score),[26],-0.452
same,glycan array binding signal (z-score),[27],-0.411
same,glycan array binding signal (z-score),[28],-0.557
same,glycan array binding signal (z-score),[29],-0.444
same,glycan array binding signal (z-score),[30],0.605
same,glycan array binding signal (z-score),[31],-0.188
same,glycan array binding signal (z-score),[32],-0.536
same,glycan array binding signal (z-score),[33],-0.317
same,glycan array binding signal (z-score),[34],-0.285
same,glycan array binding signal (z-score),[35],-0.303
same,glycan array binding signal (z-score),[36],0.415
same,glycan array binding signal (z-score),[37],-0.226
same,glycan array binding signal (z-score),[38],2.56
same,glycan array binding signal (z-score),[39],1.87
same,glycan array binding signal (z-score),[40],-0.461
same,glycan array binding signal (z-score),[41],-0.571
same,glycan array binding signal (z-score),[42],-0.437
same,glycan array binding signal (z-score),[43],-0.346
same,glycan array binding signal (z-score),[44],-0.395
